These results are taken from the OligoGym collection.
Also: reference of the scale not given here.

One assay has as its target PLEKHN1. Put plainly: pooled miR-30 sensor sort-seq; sequence = guide strand. The note with it: shRNA.
In the case of TCGCTGGTTCTCCAGGTCCAGG, the sensor-assay potency score (higher = more potent) was -2.
Same read-out and setting: then TAGCTCCAGGTAGCAGTCGCTG, with -1.67.
TTTCTGGAGAAGGAGGCCCGGA gave a sensor-assay potency score (higher = more potent) of -1.45.
The same measure, in the same setting: for TAGTGGAAGAGCTTGTTGGCGG the value was -0.587; for TAGCTGGCGCACACCACGCGGA, -1.23; for TGAAATGTGAGTCCTTCCGAGC, -1.13.
Turning to TGACCGTAGTCCTCGTAGCTGG, the sensor-assay potency score (higher = more potent) was -1.04.
On the same count and under the same terms, for TCCAGGTCCAGGATGTCCGTGC the value was -1.12.

In a further assay the target is PLK1S1. The assay is described as above. As to conditions: shRNA.
TTGAGTCTCATATTCGAGCTTC came in with a sensor-assay potency score (higher = more potent) of 0.47.
The sequence TATTCTGAAACTGGTATCGGAG displayed a sensor-assay potency score (higher = more potent) of -0.809.
The same measure, in the same setting: for TATTTCAGCTTAACTCTGCATG the value was -0.461; for TTGGTTTCGAGTATGAGCCTTC, 0.232.
Same read-out and setting: for TAGTTTTACATATTTCAGCTTA the value was -0.42; for TAGATGAAAAACTAGCTTCCGA, -0.0275; for TTTGTCTCGAATGCACCGCTGC, -0.55.
Same read-out and setting: for TATTCCACTATTGTCATTCAGA the value was -0.697.
The sequence TTTGAGCATAGCATCTTCTTAA gave a sensor-assay potency score (higher = more potent) of -0.677.
Still for that read-out and setting: for TTCAGATTCACATATTTCCTTC the value was -0.129; for TTGTACTACACAGCTGTCTGTC, -0.193.

The target in another assay is PLN. The description is as above. The note with it: shRNA.
Take TATAGCTGAGCGAGTGAGGTAT: the sensor-assay potency score (higher = more potent) is -0.0267.
Same read-out and setting: then TAAGATGAGACAGAAATTGATA, with -0.754.
The same measure, in the same setting: for TTTAGTCTTAATCTTGACCTTT the value was -0.026.
Same read-out and setting: then TCTGTAGCTTTTGACGTGCTTG, with -0.521; and TTTGACGTGCTTGTTGAGGCAT, with 0.851.
As for TTTCACAAAGAAACTCTTCTAC, the sensor-assay potency score (higher = more potent) was 0.725.
Still for that read-out and setting: for TTGAGGCTCTTCTTATAGCTGA the value was -0.603; for TTAATCTTGACCTTTTCACAAA, -1.35.
In turn, TTGACGTGCTTGTTGAGGCATT displayed a sensor-assay potency score (higher = more potent) of -0.832.
In turn, TTGTTTTCCTGTCTGCATGGGA yielded a sensor-assay potency score (higher = more potent) of 0.161.
Same read-out and setting: then TAGCTTTTGACGTGCTTGTTGA, with -0.611; and TTAGTCTTAATCTTGACCTTTT, with -0.719.

In the next assay the target is PLS1. The description is as above. As to conditions: shRNA.
Regarding TTTAAGAGTCTGATTGACCCAT, the sensor-assay potency score (higher = more potent) turned out to be 0.465.
Still for that read-out and setting: for TTTGCTTTTTAATTCTTGCATT the value was -1.04; for TTCCTTGCTCTCTCCTTCCAGT, -0.4; for TTTATCTGCTTCTTGAAGCATG, -0.495.
Same read-out and setting: for TTGTAGTTCTTCAAGCTCCTCC the value was 0.438.
The sequence TAAATTTTCAGAAATAGTGAAT had a sensor-assay potency score (higher = more potent) of -0.578.
Turning to TTAGTGACACAAACTCTTCAAA, the sensor-assay potency score (higher = more potent) is -0.919.
Still for that read-out and setting: for TTAAGAGTCTGATTGACCCATT the value was -0.779; for TTAACAATGCAATCAGAGCTTC, -0.361.
